According to ChEMBL document CHEMBL1857833, “Screening and optimization of specific chemical series against human African Trypanosomiasis (HAT)”:
Several values for one entry are separate records, joined by “and”; a condition that tells them apart may be missing. Equal values may be shown once. The whole screen tested about 4,400 compounds, of which about 390 (8.9%) showed an effect of 50% or more. The sample holds strong results, similar compounds and a random draw of the others, so the mix is not that of the screen.

The compounds below were run on Trypanosoma brucei (assay: DNDI: Inhibition of Human African Trypanosomiasis, SBRI 427, in vitro at 2 ug.mL-1).
Type: functional

Structure (SMILES) | % inhibition
CCC(CC)N/C(=N\O)c1ccc(Oc2cc(C)cc(C(C)C)c2)nc1 | -7%
CCCN/C(=N\O)c1cccnc1Oc1ccccc1 | 8%
COC(=O)C1CCN(/C(=N\O)c2cccnc2Oc2cccc3ccccc23)CC1 | 9%
Brc1ccc(-c2nc(CNCCc3ccccn3)co2)cc1 | -9%
COc1cccc(-c2nc(CNCc3ccccc3C(F)(F)F)co2)c1 | 20%
CCCCNCc1coc(-c2ccccc2)n1 | 20%
Cc1cc(C)cc(CN/C(=N\O)c2cccnc2Oc2c(F)cccc2F)c1 | 100%
O/N=C(\NCc1ccccc1)c1cccnc1Oc1ccc2c(c1)CCCC2 | -4%
CCOc1ccccc1-c1nc(CN2CCN(CC)CC2)co1 | 16%
CN1CCC(N(C)Cc2coc(-c3cccc4ccccc34)n2)CC1 | 69%
Cc1cccc(Oc2ncccc2/C(=N/O)N2CCC=N2)c1C | 2%
CCOc1ccc(Oc2nc(C)ccc2/C(=N/O)NCc2ccco2)cc1 | 6%
COc1ccc(Oc2ncccc2/C(=N/O)NCC2CCCCC2)cc1 | 93%
O/N=C(\NC1CCCC1)c1cccnc1Oc1c(F)cccc1F | 100%
CC1CCCC(NCc2coc(-c3ccc(O)cc3)n2)C1C (stereo not drawn) | -13%
CSc1ccccc1Oc1ncccc1/C(=N/O)NCCN1CCCC1 | 22%
Cc1cc(C)cc(Oc2ccc(/C(=N/O)N(C)C3CCCCC3)cn2)c1 | -8%
Fc1ccc(N2CCN(Cc3coc(-c4ccc(Cl)cc4Cl)n3)CC2)cc1 | 14%
COc1cc(CN(C)Cc2coc(-c3ccc(Cl)cc3Cl)n2)cc(OC)c1OC | 0%
CCOc1cccc(-c2nc(CN(C)C3CCN(Cc4ccccc4)C3)co2)c1 (stereo not drawn) | -2%
Cc1ccc(Oc2nc(C)ccc2/C(=N/O)NCc2c(F)cccc2F)c(C)c1 | -3%
Cc1ccc(Oc2ncccc2/C(N)=N/O)cc1 | 21%

Structure (SMILES) | % inhibition
Cc1ccc(Oc2nc(C)ccc2/C(=N/O)N2CCC3CCCCC3C2)c(C)c1 (stereo not drawn) | 10%
O/N=C(\Nc1ccccc1)c1cccnc1Oc1ccccc1F | 2%
COc1ccc(Oc2ncccc2/C(=N/O)Nc2ccc(C(C)C)cc2)cc1 | -14%
Cc1ccc(-c2nc(CNC(C)C(C)C)co2)cc1 (stereo not drawn) | 41% and 29%
COc1ccccc1Oc1ncccc1/C(=N/O)NCc1ccco1 | 27%
CCOc1cccc(-c2nc(CNCCN3CCCC3)co2)c1 | -12%
COCC(C)N/C(=N\O)c1ccc(C)nc1Oc1ccc(SC)c(C)c1 (stereo not drawn) | -10%
CSc1ccc(Oc2nc(C)ccc2/C(=N/O)N2CCN(C3CCCC3)CC2)cc1C | 13%
C#CCNCc1coc(-c2ccc(OC)cc2)n1 | -25%
CCC(CC)N/C(=N\O)c1ccc(C)nc1Oc1cccc(F)c1 | 88%
Fc1ccc(-c2nc(CNCC(c3ccccc3)c3ccccc3)co2)cc1 | -33%
CCCN/C(=N\O)c1ccc(C)nc1Oc1ccc(C)cc1OC | 22%
C=CCN(Cc1coc(-c2ccccc2Cl)n1)C1CCCCC1 | 13%
CCN(CC)CCCC(C)NCc1coc(-c2ccccc2Cl)n1 (stereo not drawn) | 94%
O/N=C(/c1ccc(Oc2ccc(Cl)cc2)nc1)n1ccnc1 | 0%
Cc1ccc(/C(=N/O)N(C)Cc2ccco2)c(Oc2cccc(F)c2)n1 | 22%
CSc1ccc(Oc2ncccc2/C(=N/O)NCc2cccnc2)cc1C | 10%
COc1ccccc1Oc1ncccc1/C(=N/O)NC1CCCC1 | 99%
COc1ccc(Oc2ncccc2/C(=N/O)N2CCN(C3CCCC3)CC2)cc1 | -12%
CSc1ccc(Oc2cc(/C(N)=N/O)ccn2)cc1 | 21%
CC1CN(Cc2coc(-c3ccc(C(F)(F)F)cc3)n2)CC(C)O1 (stereo not drawn) | 12%
c1coc(-c2nc(CN3CCCc4ccccc43)co2)c1 | 18%

Structure (SMILES) | % inhibition
O/N=C(\NCCN1CCCC1)c1cccnc1Oc1ccccc1F | 30%
COc1ccc(Oc2nc(C)ccc2/C(=N/O)NCc2cc(F)cc(F)c2)cc1 | -8%
CC(C)c1ccc(N/C(=N\O)c2cccnc2Oc2ccc(Cl)cc2)cc1 | 11%
COc1ccc(-c2nc(Cn3ccnc3C(C)C)co2)cc1 | 29%
Cc1ccc(/C(=N/O)N2CCCCC2)c(Oc2ccc3oc4ccccc4c3c2)n1 | 7%
COc1cc(C)ccc1Oc1nc(C)ccc1/C(=N/O)NCC(C)(C)C | 99%
CC1CCCN1Cc1coc(-c2cccc3ccccc23)n1 (stereo not drawn) | 39%
COc1cc(C)ccc1Oc1nc(C)ccc1/C(=N/O)NC1CCCC1 | -8%
C=CCc1ccc(Oc2nc(C)ccc2/C(=N/O)NCc2ccco2)c(OC)c1 | 63%
CC(C)COc1ncccc1/C(=N/O)N(C)Cc1cccnc1 | -1%
COc1ccc(-c2nc(CNC[C@@H]3CCCO3)co2)cc1 | 16%
Brc1ccccc1-c1nc(CNC23C[C@H]4C[C@@H](C2)C[C@@H](C3)C4)co1 | 48%
CC1CCN(/C(=N\O)c2ccnc(Oc3ccc(F)c(F)c3)c2)CC1 | 41%
CCC(CC)N/C(=N\O)c1ccc(C)nc1Oc1ccc(F)cc1 | 24%
Cc1ccccc1CN/C(=N\O)c1cccnc1Oc1cccc(C)c1C | 85%
Brc1ccc(-c2nc(CN3CCCCCC3)co2)cc1 | 72%
Cc1ccc(Oc2ncccc2/C(=N/O)NC(C)C)c2c1CCC2 | 8%
Clc1ccccc1-c1nc(CNCCc2ccccc2)co1 | -15%
COc1ccc(CN/C(=N\O)c2ccc(C)nc2OCc2ccccc2F)cc1 | -1%
CCOc1ccc(Oc2cc(/C(=N/O)N3Cc4ccccc4C3)ccn2)cc1 | 3%
CC1CC(C)CN(/C(=N\O)c2ccc(Oc3cc(Cl)ccc3Cl)nc2)C1 (stereo not drawn) | 10%
CCN(C)Cc1coc(-c2cccc(F)c2)n1 | -10%

Structure (SMILES) | % inhibition
CCCCC(CC)CNCc1coc(-c2ccccc2Br)n1 (stereo not drawn) | 8%
Cc1ccc(-c2nc(CNCC(C)(C)CN(C)C)co2)cc1 | 10%
CCOC(=O)C1CCCCN1Cc1coc(-c2cccc(OCC)c2)n1 (stereo not drawn) | 2%
CCC(CC)N/C(=N\O)c1cccnc1Oc1c(F)cccc1F | 99%
Cc1ccc(/C(=N/O)NCc2ccco2)c(Oc2ccc(Cl)cc2-c2ccno2)n1 | 13%
CSc1ccc(Oc2nc(C)ccc2/C(=N/O)N2C(C)CCC2C)cc1C (stereo not drawn) | 23%
CCOC(=O)C1CCCCN1Cc1coc(-c2ccc(O)cc2)n1 (stereo not drawn) | -1%
CCOC(=O)C1CCCN(Cc2coc(-c3ccccc3Cl)n2)C1 (stereo not drawn) | 4%
Fc1ccc(-c2nc(CN3CCC(N4CCCCC4)CC3)co2)cc1 | 4%
CCC(CC)NCc1coc(-c2ccccc2Cl)n1 | -8%
CC1CC(N/C(=N\O)c2cccnc2Oc2ccc(C(C)C)cc2)CC(C)(C)C1 (stereo not drawn) | 98%
Fc1ccccc1-c1nc(CNCC(F)(F)C(F)(F)F)co1 | 21%
CCN(CCN(C)C)Cc1coc(-c2ccc(C(C)(C)C)cc2)n1 | 99%
CC(C)N/C(=N\O)c1cccnc1Oc1ccc(-n2cncn2)cc1 | 42%
Cc1ccc(/C(N)=N/O)c(Oc2ccc(F)c(Cl)c2)n1 | 20%
COc1cc(-c2nc(CN3CC[C@H]4CCCC[C@@H]4C3)co2)cc(OC)c1OC | -12%
Cc1ccc(-c2nc(Cn3cc(C)nc3C)co2)cc1 | 18%
C=CCN(Cc1coc(-c2cccc(OC)c2)n1)c1ccccc1 | 35%
COc1ccc(Oc2nc(C)ccc2/C(=N/O)NCc2cccc(OC)c2)cc1 | 25%
CN(/C(=N\O)c1cccnc1OCc1cccc(F)c1)c1ccccc1 | 98%
Cc1ccc(-c2nc(CN3CCN(C/C=C/c4ccccc4)CC3)co2)cc1 | 8%
CSCCN/C(=N\O)c1ccc(Oc2ccc(Cl)cc2)nc1 | -6%

Structure (SMILES) | % inhibition
C=CCc1ccc(Oc2nc(C)ccc2/C(=N/O)N2CCN(CC=C)CC2)c(OC)c1 | 68%
O/N=C(\NCc1c(F)cccc1F)c1cccnc1Oc1c(F)cccc1F | 95%
COc1ccc(Oc2nc(C)ccc2/C(=N/O)NCc2ccc(C)o2)cc1 | 16%
CC(C)c1ccc(N/C(=N\O)c2ccnc(Oc3ccc(F)c(F)c3)c2)cc1 | 22%
COc1cc(C)ccc1Oc1nc(C)ccc1/C(=N/O)NCC(C)C | 100%
Cc1ccc(/C(=N/O)NC(C)C)c(Oc2cccc(C(C)C)c2)n1 | 7%
O/N=C(/c1cccnc1Oc1ccc(F)c(Cl)c1)N1CCN(c2ccc(F)cc2)CC1 | -10%
CCCCN(CCC#N)Cc1coc(-c2ccccc2C)n1 | -4%
CCC(C)(C)N/C(=N\O)c1ccc(Oc2cc(C)cc(C)c2)nc1 | 95%
C=CCc1ccc(Oc2nc(C)ccc2/C(=N/O)N2CCSCC2)c(OC)c1 | 48%
CCN(CC)Cc1coc(-c2ccc(C)cc2)n1 | 1%
CCC(CC)N/C(=N\O)c1cccnc1Oc1ccc(OC)cc1 | 100%
N/C(=N\O)c1ccc(Oc2ccc3ccccc3c2)nc1 | 12%
CCOc1ccc(-c2nc(CN3CC(C)OC(C)C3)co2)cc1 (stereo not drawn) | -8%
O/N=C(/c1ccc(Oc2cccc(F)c2)nc1)N1CCCCC1 | 5%
COc1cc(-c2nc(CN3CCN(c4cc(C)nc5ccccc45)CC3)co2)cc(OC)c1OC | 10%
O/N=C(\NCc1c(F)cccc1F)c1ccnc(Oc2ccc(F)c(Cl)c2)c1 | 30%
Cc1cc(C)cc(Oc2ccc(/C(=N/O)Nc3ccccc3)cn2)c1 | 0%
COc1cc(C)ccc1Oc1nc(C)ccc1/C(=N/O)Nc1ccccc1 | -6%
CC1CCC(N/C(=N\O)c2ccc(Oc3ccc4ccccc4c3)nc2)CC1 (stereo not drawn) | -9%
